# Measured values published in the supplement of paper PMC10037445.
# Whole data set: some 2,900 compounds, median “IRF Lucia reporter activity, fold change vs agonist alone” near 0.9, cut for the highest 2% near 2.8. This excerpt belongs to a sample that is enriched for the highest values.
# Assays:
# [1] = system: RAW-Dual; assay: IRF Lucia reporter activity, fold change vs agonist alone; higher = enhanced IRF activity; conditions: library stock concentration (final ~1000-fold dilution): 10 mM; cytotoxicity flag (confluency mask): not cytotoxic; agonist: MPLA (TLR4) […]
# Method in brief: (§1)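 RAW-Dual macrophages (50,000 cells/well in DMEM, 384-well plates) received 50 nL of library stock by pin tool, then a PRR agonist 1 h later, and were kept at 37 °C, 5% CO2. After 20 hours, supernatant was read for IRF by QuantiLuc luminescence and for NF-κB by QuantiBlue absorbance at 620 nm. Reporter activity is fold change over agonist-alone wells. Cytotoxic wells had IncuCyte confluency below 70% of agonist controls in both mask sets.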
# [2] = system: RAW-Dual; assay: IRF Lucia reporter activity, fold change vs agonist alone; cytotoxicity flag (confluency mask): not cytotoxic; higher = enhanced IRF activity
# Method in brief: as §1
# [3] = system: RAW-Dual; assay: IRF Lucia reporter activity, fold change vs agonist alone; cytotoxicity flag (confluency mask): cytotoxic (confluency <70% of control); higher = enhanced IRF activity
# Method in brief: as §1
# [4] = agonist: 3'3'-cGAMP (STING) 10 ug/mL
smiles,measurement,setting,value
COc1cc(F)c(C(C)C)cc1-c1ccc(C(F)(F)F)cc1CN1C(=O)OC(c2cc(C(F)(F)F)cc(C(F)(F)F)c2)C1C (stereo not drawn),IRF Lucia reporter activity,[1],1.1
COc1cc(F)c(C(C)C)cc1-c1ccc(C(F)(F)F)cc1CN1C(=O)OC(c2cc(C(F)(F)F)cc(C(F)(F)F)c2)C1C (stereo not drawn) (library stock concentration (final ~1000-fold dilution): 10 mM),IRF Lucia reporter activity,[2]; [4],1.12
same,IRF Lucia reporter activity,[2]; agonist: LPS (TLR4) 0.1 ug/mL,1.14
CC(C)(O)CNc1ncc(-c2ccnc(Nc3ccnc(Cl)c3)n2)c(CC2CC2)n1 (library stock concentration (final ~1000-fold dilution): 10 mM),IRF Lucia reporter activity,[2]; [4],0.0702
same,IRF Lucia reporter activity,[2]; agonist: LPS (TLR4) 0.1 ug/mL,3.2
COc1cc(N2CCN(C)CC2)ccc1Nc1nccc(-c2cn(C)c3cnccc23)n1 (library stock concentration (final ~1000-fold dilution): 10 mM),IRF Lucia reporter activity,[2]; [4],0.0231
same,IRF Lucia reporter activity,[2]; agonist: LPS (TLR4) 0.1 ug/mL,0.154
CC(C)(O)CNc1ncc(-c2ccnc(Nc3ccncc3)n2)c(CC2CC2)n1 (library stock concentration (final ~1000-fold dilution): 10 mM),IRF Lucia reporter activity,[2]; [4],0.364
same,IRF Lucia reporter activity,[2]; agonist: LPS (TLR4) 0.1 ug/mL,10.3
COc1cc(N2CCN(C)CC2)ccc1Nc1nccc(-c2cn(C)c3cnccc23)n1,IRF Lucia reporter activity,[1],0.246
Cc1ccc(NC(=O)c2ccc(CN3CCN(C)CC3)cc2)cc1Nc1nccc(-c2cccnc2)n1,IRF Lucia reporter activity,[1],1.29
Cc1nc(N)sc1-c1ccnc(Nc2ccc(N3CCOCC3)cc2)n1,IRF Lucia reporter activity,[1],0.0284
Nc1ncc(-c2ccnc(Nc3ccncc3)n2)c(CC2CC2)n1 (library stock concentration (final ~1000-fold dilution): 10 mM),IRF Lucia reporter activity,[3]; [4],0.336
same,IRF Lucia reporter activity,[3]; agonist: LPS (TLR4) 0.1 ug/mL,3.92
Cc1nc(N)sc1-c1ccnc(Nc2ccc(N3CCOCC3)cc2)n1 (library stock concentration (final ~1000-fold dilution): 10 mM),IRF Lucia reporter activity,[2]; [4],0.0149
same,IRF Lucia reporter activity,[2]; agonist: LPS (TLR4) 0.1 ug/mL,0.023
Cc1ccc(NC(=O)c2ccc(CN3CCN(C)CC3)cc2)cc1Nc1nccc(-c2cccnc2)n1 (library stock concentration (final ~1000-fold dilution): 10 mM),IRF Lucia reporter activity,[2]; [4],0.549
same,IRF Lucia reporter activity,[2]; agonist: LPS (TLR4) 0.1 ug/mL,0.944
CC(C)(O)CNc1nc(Nc2ccnc(C(F)(F)F)c2)nc(-c2cccc(C(F)(F)F)n2)n1 (library stock concentration (final ~1000-fold dilution): 10 mM),IRF Lucia reporter activity,[2]; [4],1
same,IRF Lucia reporter activity,[2]; agonist: LPS (TLR4) 0.1 ug/mL,1.29
Cc1c(NC(=O)OCC2COCCN2)cn2ncnc(Nc3ccc4c(cnn4Cc4cccc(F)c4)c3)c12 (stereo not drawn),IRF Lucia reporter activity,[1],1.3
Cc1c(NC(=O)OCC2COCCN2)cn2ncnc(Nc3ccc4c(cnn4Cc4cccc(F)c4)c3)c12 (stereo not drawn) (library stock concentration (final ~1000-fold dilution): 10 mM),IRF Lucia reporter activity,[2]; [4],0.267
same,IRF Lucia reporter activity,[2]; agonist: LPS (TLR4) 0.1 ug/mL,1.28
